Shown are actives, neighbours in structure and some others; about 4.7% of the full set was active somewhere.
TRHR PAM – allosterically enhances the human TRH receptor | hit rate 0.66% among 360,000 | P34981 | AID 493056 | TRHR cells, fluo-8 calcium fluorescence, EC20 TRH enhancement | enhancement, % at 2 µM; in the data active = enhancement above about 30%
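Enhancer read-out: after compound pinning and an initial kinetic agonist-mode read, an EC20 of TRH (10 nM final) was injected and fluo-8 calcium signal (Ex 480/Em 530) followed at 1 s/cycle for 100 cycles in TRHR-expressing cells.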
D1 agonist – human D1 receptor agonism; P21728; HEK293 T-REx D1 cells, calcium flux, agonist mode; activation, % at 2 µM; hit rate 1% among 360,000; AID 504660
Target sequence (P21728 whole entry, looked up): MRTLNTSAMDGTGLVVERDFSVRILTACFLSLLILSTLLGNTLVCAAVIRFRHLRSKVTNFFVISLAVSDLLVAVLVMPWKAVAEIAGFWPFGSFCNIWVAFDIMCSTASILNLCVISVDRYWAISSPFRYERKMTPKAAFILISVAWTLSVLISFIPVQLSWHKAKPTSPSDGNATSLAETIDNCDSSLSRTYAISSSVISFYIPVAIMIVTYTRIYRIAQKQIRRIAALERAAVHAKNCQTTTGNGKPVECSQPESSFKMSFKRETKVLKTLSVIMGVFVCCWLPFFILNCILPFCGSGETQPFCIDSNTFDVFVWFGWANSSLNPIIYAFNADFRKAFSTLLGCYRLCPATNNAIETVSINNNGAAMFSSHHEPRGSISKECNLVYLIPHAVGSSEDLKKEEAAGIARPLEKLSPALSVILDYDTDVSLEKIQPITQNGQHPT
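Tetracycline-induced HEK293 TREx D1 cells, force-coupled to calcium signalling, were dye-loaded with a no-wash calcium kit. Compound was pin-added after a 10 s baseline. Fluorescence was read kinetically at 1 cycle/s for 180 s, with calcium rises flagged as agonism.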
D1 antag – blocks dopamine activation of the human D1 receptor; HEK293 TREx D1 cells, calcium flux, dopamine EC80; hits give low values; activity change, negative = inhibition, % at 10 µM; hit rate 3.2% among 360,000; AID 504652; in the data active = activity change below about -30%
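Kinetic fluorescence of a calcium dye serves as the read-out. D1-expressing Hek293 Trex cells, induced overnight at 30 C, are exposed to compound for 180 s before an EC80 dopamine addition, then read 180 s further.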
D1 potentiator – enhances dopamine response at the human D1 receptor | potentiation, % at 10 µM | HEK293 TREx D1 cells, calcium flux, dopamine EC20 potentiation | hit rate 0.036% among 360,000; in the data active = potentiation above about 30%
TRHR agonist – agonists of human TRH receptor; activation, % at 2 µM; hit rate 0.18% among 360,000; TRHR cells, calcium flux fluo-8, FDSS agonist mode; P34981; AID 493084
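Agonist-mode FDSS calcium read (Ex 480/Em 530, 1 s cycles) in 1536-well TRHR cells with fluo-8 dye, after 10-cycle baseline and 23 nL compound addition; TRH at EC20 (10 nM final) added afterwards for the enhancer phase.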
Hits are given with their value; i = inactive; nt = no result given. Cut-off read from the data, not from the text of the source, unless noted: active = activation above about 30%; inactive = the rest.

SMILES	TRHR PAM	D1 agonist	D1 antag	D1 potentiator	TRHR agonist
Cn1c(=NC(=O)CS(=O)(=O)c2ccccc2)sc2cc([N+](=O)[O-])ccc21	i	i	i	i	i
COCCNC(=O)c1ccc2c(=O)n(CCOC)c(SCC(=O)c3c[nH]c4ccccc34)nc2c1	i	i	i	i	i
Cc1ccc(S(=O)(=O)c2nnn3c2nc(NCc2cccs2)c2sccc23)cc1	i	i	i	i	i
O=C(COC(=O)c1ccc(O)cc1)c1ccc(S(=O)(=O)N2CCCCC2)cc1	i	i	-31	i	i
CNC(=O)c1c(NC(=O)c2cc(-c3cc(C)c(C)cc3O)n[nH]2)sc2c1CCCC2	i	i	i	i	i
Cc1cccc(NC2=NCC(=O)N2CCc2ccccc2)c1	i	i	-36	i	i
C[C@H](NC(=O)c1nc[nH]c1C(=O)NCC(=O)OCc1ccccc1)C(=O)OCc1ccccc1	i	i	i	i	i
CC(C)(C)CC(=O)Nc1cccc(-c2cn3cccnc3n2)c1	i	i	i	i	i
CCNC(=O)COC(=O)C1C(C(=O)OCC)=C(C)NC(C)=C1C(=O)OCC	i	i	i	i	i
Cc1ccc2c(C)nc(NC3=NCN(CCc4ccccc4)CN3)nc2c1	i	i	-43	i	i
Cc1c(OCC(=O)OC(C)(C)C)ccc2c3c(c(=O)oc12)CCC3	i	i	i	i	i
Cc1ccc(CNC(=O)c2cc(S(=O)(=O)N3CCCCC3)cn2C)cc1	i	i	i	i	i
Cc1onc(-c2c(F)cccc2Cl)c1C(=O)NCc1ccccn1	i	i	-38.7	i	i
O=C(N=C1SCC(=O)N1c1ccccc1)c1ccco1	i	i	i	i	i
O=C(NC1CCN(Cc2ccccc2)CC1)c1cccc(S(=O)(=O)Nc2ccc(F)cc2)c1	i	i	i	i	i
CCOC(=O)c1ccc(Nc2nnc(C(C)(C)C)c(=O)[nH]2)cc1	i	i	-55.9	i	i
COc1cccc(NS(=O)(=O)c2c(C)n(C)c(=O)n(C)c2=O)c1	i	i	i	i	i
CCOC(=O)c1c(C)[nH]c(CCC(=O)NCc2ccccc2C)c1C	i	i	i	i	i
CC(C)(C)n1nc(C2CC2)cc1NC(=O)Nc1ccc(Cl)cc1	i	i	-41	i	i
COc1cc(N/N=C(\C)c2ccc(O)c(C)c2)nc(-c2ccccc2)n1	34	i	i	i	i
Cc1nc2ccccn2c1C(=O)NNS(=O)(=O)c1ccc(Cl)cc1	33.0	i	i	i	i
CC(=O)Nc1ccc(NC(=O)C(C)OC(=O)/C(C#N)=C/c2ccc(N(C)C)cc2)cc1 (stereo unspecified)	i	84	i	i	i
CN(C)S(=O)(=O)Oc1ccsc1C(=O)Nc1cccc(Cl)c1	i	i	-41.5	i	i
CSCCC(NS(=O)(=O)c1ccc2c(c1)oc(=O)n2C)C(=O)N1CCN(c2cccc(Cl)c2)CC1 (stereo unspecified)	38	i	i	i	i
CNC(=O)c1[nH]cnc1C(=O)N[C@@H](C)C(=O)OCc1ccccc1	i	i	-33.5	i	i
SMILES	TRHR PAM	D1 agonist	D1 antag	D1 potentiator	TRHR agonist
O=C(CCCc1cccs1)N1CCN(S(=O)(=O)c2ccccc2Br)CC1	i	i	-31.1	i	i
CC(C)(C)C(=O)N1CCN(c2ccc(Cl)cc2[N+](=O)[O-])CC1	i	i	i	i	i
CC(C)CN1CCC(=O)N([C@H](CSc2ccc(Br)cc2)Cc2ccccc2)CC1	i	i	-50	i	i
O=C(NC1CCCC1)c1cc2nc(-c3ccco3)cc(C(F)(F)F)n2n1	i	i	i	i	i
COc1ccc(N(C(=O)CNC(=O)c2cccs2)C(C(=O)NCC2CCCO2)c2ccccc2)cc1OC (stereo unspecified)	i	i	-55.3	i	i
CCOC(=O)C1=C(COC(=O)CCCOc2ccccc2)NC(=O)NC1C (stereo unspecified)	i	i	i	i	i
CCC(=O)Nc1ccc(OCc2nnc3c4ccccc4c(C)nn23)cc1	i	i	i	i	i
COc1ccc(N=C(N)SCc2ccccn2)cc1	i	i	-43	i	i
O=C(COC(=O)c1ccc(O)cc1)Nc1cccc(S(=O)(=O)N2CCCCC2)c1	i	i	i	i	i
O=C(COc1ccc(Br)cc1CO)Nc1ccc(F)cc1	i	i	i	i	i
O=C(NCCc1ccc(Cl)cc1)C(=O)NCC(c1cccs1)S(=O)(=O)c1cccs1 (stereo unspecified)	i	i	nt	i	i
O=S1(=O)N=C(N/N=C/c2cccs2)c2ccccc21	i	i	-30.8	i	i
